Bioassay records: PubChem, Buhrlage Lab, Dana-Farber Cancer Institute and Novartis Institutes for BioMedical Research (Cambridge, Mass)
USP8 block: human USP8 deubiquitinase inhibition; purified USP8, Ub-rhodamine cleavage fluorescence, 30 min; inhibition, % at 20 µM; 47,000 compounds, 4.2% hits; P40818
USP10 inh: blocks human USP10 ubiquitin-rhodamine cleavage. 47,000 compounds, 1.1% hits. purified USP10, Ub-rhodamine fluorescence, 60 min. inhibition, % at 20 µM
Target sequence (Q14694 whole entry, looked up): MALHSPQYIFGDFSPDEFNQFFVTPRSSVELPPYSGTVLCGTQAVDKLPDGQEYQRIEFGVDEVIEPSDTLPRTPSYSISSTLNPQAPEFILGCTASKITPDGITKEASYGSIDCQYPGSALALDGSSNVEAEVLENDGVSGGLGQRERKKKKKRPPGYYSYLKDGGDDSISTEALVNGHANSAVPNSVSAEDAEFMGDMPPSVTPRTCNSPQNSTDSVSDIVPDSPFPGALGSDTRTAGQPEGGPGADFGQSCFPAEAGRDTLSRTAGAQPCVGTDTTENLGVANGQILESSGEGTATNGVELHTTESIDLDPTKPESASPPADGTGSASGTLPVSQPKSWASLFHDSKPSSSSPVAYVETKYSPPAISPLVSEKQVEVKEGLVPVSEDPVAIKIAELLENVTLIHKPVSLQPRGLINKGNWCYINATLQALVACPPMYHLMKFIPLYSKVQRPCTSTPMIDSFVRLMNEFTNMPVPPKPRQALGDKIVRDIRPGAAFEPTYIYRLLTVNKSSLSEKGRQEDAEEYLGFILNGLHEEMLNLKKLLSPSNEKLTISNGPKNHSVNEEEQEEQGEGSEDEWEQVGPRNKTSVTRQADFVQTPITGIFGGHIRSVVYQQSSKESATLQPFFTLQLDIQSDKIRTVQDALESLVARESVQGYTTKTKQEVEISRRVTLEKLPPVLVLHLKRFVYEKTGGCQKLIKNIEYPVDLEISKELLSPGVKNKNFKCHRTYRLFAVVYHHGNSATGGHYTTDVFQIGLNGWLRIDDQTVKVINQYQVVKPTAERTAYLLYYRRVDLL
USP7 inh: blocks human USP7 ubiquitin-rhodamine cleavage; Q93009; purified USP7, Ub-rhodamine cleavage fluorescence; inhibition, % at 20 µM; 47,000 compounds, 0.3% hits
USP17 inh: inhibitors of human USP17 deubiquitinase. A8MUK1. purified USP17, Ub-rhodamine cleavage fluorescence, 3 h. inhibition, % at 50 µM. 47,000 compounds, 6.5% hits. AID 1645855
USP30 block: blocks human USP30 ubiquitin-rhodamine cleavage; AID 1645860; 47,000 compounds, 5.3% hits; inhibition, % at 25 µM; purified USP30, Ub-rhodamine cleavage fluorescence
UCHL1 inh: inhibitors of human UCHL1 deubiquitinase | P09936 | purified UCHL1, Ub-rhodamine cleavage fluorescence | inhibition, % at 20 µM | 47,000 compounds, 0.2% hits
* marks the source's active call; other numbers are inactive results. Most compounds without a hit are left out; they make up all but 13% or so of the library. Cut-off read from the data, not from the text of the source: active = inhibition above about 30%; inactive = the rest.

Results for Cc1nc(-c2ccc(C(=O)Nc3cccc(F)c3)cc2)cs1 ?
USP8 block: 26; USP10 inh: 1; USP7 inh: 8; USP17 inh: 12; USP30 block: -20; UCHL1 inh: 1

What do the screens show for `COc1ccc(NS(=O)(=O)c2cc(NC(=O)CCC(=O)c3ccc(F)cc3)ccc2C)cc1`?
USP8 block: 2; USP10 inh: 9; USP7 inh: 0; USP17 inh: -8; USP30 block: 36*; UCHL1 inh: -1

Results for COc1ccc(OCc2nc(-c3ccc(N4CCCCCC4)nc3)no2)cc1 ?
USP8 block: 44*; USP10 inh: -5; USP7 inh: 0; USP17 inh: 5; USP30 block: -254; UCHL1 inh: -5

Results for CCOc1ccccc1CNC(=O)c1ccc(N2CCSc3ncccc32)s1 ?
USP8 block: 3; USP10 inh: -4; USP7 inh: 5; USP17 inh: 3; USP30 block: 1; UCHL1 inh: -5

What do the screens show for `O=C(Cc1ccc(-n2c(=O)c3sccc3n(Cc3ccc(F)cc3)c2=O)cc1)NCCc1ccccc1`?
USP8 block: 23; USP10 inh: 37*; USP7 inh: 22; USP17 inh: 67*; UCHL1 inh: 0

What do the screens show for `COc1ccccc1CC(=O)N(C)C(c1ccccc1)c1ccccc1`?
USP8 block: -5; USP10 inh: 10; USP7 inh: 1; USP17 inh: 27; USP30 block: 52*; UCHL1 inh: 3

What do the screens show for `CCCn1c(=O)[nH]c2c(C(=O)N3CCCCC3)snc2c1=O`?
USP8 block: -4; USP10 inh: -3; USP7 inh: 3; USP17 inh: -5; USP30 block: 2; UCHL1 inh: 2

How did O=C(Nc1ccc2c(c1)OCO2)c1cc(-c2ccncc2)nc2ccccc12 do in these assays?
USP8 block: 35*; USP10 inh: -4; USP7 inh: 1; USP17 inh: 15; USP30 block: -39; UCHL1 inh: 2

Results for CC(C)c1ccc(C(C)NC(=O)c2cccc(N(C)C)c2)cc1 (configuration not stated) ?
USP8 block: 2; USP10 inh: 4; USP7 inh: 1; USP17 inh: 39*; USP30 block: -5; UCHL1 inh: -1

How did C[C@H](Cc1cc2c(cc1O)OCO2)[C@@H](C)Cc1cc2c(cc1O)OCO2 do in these assays?
USP8 block: 64*; USP10 inh: 84*; USP7 inh: 19; USP17 inh: 100*; USP30 block: 93*; UCHL1 inh: 25

What do the screens show for `Cc1cc(=O)n(CC(=O)NCc2ccc(F)cc2F)c(N2CCCCC2)n1`?
USP8 block: 24; USP10 inh: 0; USP7 inh: -27; USP17 inh: 8; USP30 block: 16; UCHL1 inh: 3

What do the screens show for `COc1cccc(CNC(=O)C2CCCN(S(=O)(=O)N3CCCCCC3)C2)c1OC` (configuration not stated)?
USP8 block: 9; USP10 inh: 1; USP7 inh: 3; USP17 inh: 5; USP30 block: 15; UCHL1 inh: 3

How did COc1ccc(NC(=O)c2nnn(-c3ccccc3F)c2C)cc1OC do in these assays?
USP8 block: 0; USP10 inh: 1; USP7 inh: -2; USP17 inh: -7; USP30 block: -2; UCHL1 inh: 0

What do the screens show for `Cc1c(O)ccc2c(=O)c(-c3cc4ccccc4o3)coc12`?
USP8 block: 19; USP10 inh: 3; USP7 inh: 4; USP17 inh: 3; USP30 block: 9; UCHL1 inh: 3

How did COc1cnc(CSc2ncccn2)cc1OCC(=O)Nc1ccccc1F do in these assays?
USP8 block: -48; USP10 inh: 4; USP7 inh: 1; USP17 inh: -6; USP30 block: -296; UCHL1 inh: -2

Results for O=C1NC2(CCC(=O)N(CC(=O)N3CCCCCC3)CC2)Nc2ccccc21 (configuration not stated) ?
USP8 block: 22; USP10 inh: 1; USP7 inh: 3; USP17 inh: 11; USP30 block: -28; UCHL1 inh: 3

What do the screens show for `O=C(c1cc(Cl)ccc1Cl)N1CCN(c2ccc3nnc(-c4ccco4)n3n2)CC1`?
USP8 block: 49*; USP10 inh: -2; USP7 inh: 4; USP17 inh: 61*; USP30 block: 10; UCHL1 inh: 4

How did CCN1CCN(c2ncc3c(=O)n(CCc4ccc(OC)c(OC)c4)ccc3n2)CC1 do in these assays?
USP8 block: -24; USP10 inh: 2; USP7 inh: 1; USP17 inh: 4; USP30 block: 14; UCHL1 inh: 1

What do the screens show for `Cc1cccc(NC(=O)CSc2ccc(-n3cnc(-c4ccccc4)c3)nn2)c1`?
USP8 block: -2; USP10 inh: 4; USP7 inh: 6; USP17 inh: 20; USP30 block: 61*; UCHL1 inh: 0

Results for CC(=O)N1c2ccccc2O[C@@H]2C[C@@H](NC(=O)CN3CCCCC3)[C@@H](O)[C@@H]21 ?
USP8 block: 7; USP10 inh: -1; USP7 inh: 1; USP17 inh: 15; USP30 block: 29; UCHL1 inh: 0

How did O=c1oc2ccccc2c(NCc2ccc3c(c2)OCO3)c1CN1CCCC1 do in these assays?
USP8 block: 0; USP10 inh: -2; USP7 inh: 0; USP17 inh: 31*; USP30 block: 12; UCHL1 inh: 4

What do the screens show for `COc1ccccc1N(CC(=O)Nc1ccccc1-c1ccccc1)S(=O)(=O)c1ccc(F)cc1`?
USP8 block: 19; USP10 inh: 15; USP7 inh: 14; USP17 inh: 7; USP30 block: 18; UCHL1 inh: 10

What do the screens show for `COc1ccc(S(=O)(=O)NC2CCc3ccccc32)cc1OC` (configuration not stated)?
USP8 block: 0; USP10 inh: 5; USP7 inh: 2; USP17 inh: 9; USP30 block: 6; UCHL1 inh: 2

How did O=C(c1ccc2c(c1)N(Cc1ccccc1F)C(=O)c1ccccc1S2(=O)=O)N1CCN(C(=O)c2ccco2)CC1 do in these assays?
USP8 block: 13; USP10 inh: 3; USP7 inh: 4; USP17 inh: 38*; USP30 block: 29; UCHL1 inh: 3

What do the screens show for `CC(C)CNc1nc2c(cc1C(=O)N(C)C)CCNCC2`?
USP8 block: -50; USP10 inh: 3; USP7 inh: -8; USP17 inh: -17; USP30 block: 14; UCHL1 inh: -2

Results for COc1ccc(NC(=O)CSc2nc(N)c3c4c(sc3n2)COC(C)(C)C4)cc1 ?
USP8 block: -3; USP10 inh: 2; USP7 inh: 2; USP17 inh: 50*; USP30 block: -7; UCHL1 inh: 1

How did Cc1cc(NCC(=O)Nc2ccc(Cl)cc2)n2nc(-c3cccnc3)nc2n1 do in these assays?
USP8 block: 27; USP10 inh: -7; USP7 inh: 11; USP17 inh: 12; USP30 block: 38*; UCHL1 inh: 4

Results for Cc1c(C(=O)N2CCC(Cc3ccccc3)CC2)oc2c1C(=O)CCC2 ?
USP8 block: 10; USP10 inh: 3; USP7 inh: -19; USP17 inh: 18; USP30 block: 33*; UCHL1 inh: 0
